Where “and” joins values, the source holds several entries; their conditions need not be identical. Equal entries are not always repeated. Calls of active or inactive are those of the source.

Test [1] has as its system XIP peptide (Xip251-270) binding. Briefly: XIP fragment 251-270 binding compounds – biochemical, small-molecule microarray, fluorescence 635/667 nm, 0.1 µg/mL protein, primary screen (AID 1182). Particulars: fluorescent protein binding, 635 nm, higher = more signal, called active from +8 up or from −8 down.
The test system of another test is XIP peptide (Xip251-270). Briefly: compounds binding XIP fragment 251-270 – biochemical, small-molecule microarray, fluorescence 635/667 nm, 0.5 µg/mL protein, primary screen (AID 1183). To be noted: fluorescence 635 nm, higher = more signal.
A short description of test [2]: blood-stage malaria parasite viability loss – strain 3D7, DAPI fluorescence, 100 nL, primary screen (AID 1184).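 Further: parasites grown inside human red blood cells in medium with human serum.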 To be noted: P. falciparum 3D7 growth, 3 d, higher = more signal.
For test [3], the target named is Homeobox protein Hox-A13 (Mus musculus) (UniProt Q62424). As to the kind of experiment: disruptors of Hoxa13 oligonucleotide interaction – biochemical, fluorescence polarization, labeled oligonucleotide, primary screen (AID 1185). Particulars: Hoxa13:DNA binding, 15 min, higher = more signal, called active from +8 up or from −8 down.
Homeobox protein Hox-A13 (Mus musculus), sequence (Q62424 whole entry, looked up): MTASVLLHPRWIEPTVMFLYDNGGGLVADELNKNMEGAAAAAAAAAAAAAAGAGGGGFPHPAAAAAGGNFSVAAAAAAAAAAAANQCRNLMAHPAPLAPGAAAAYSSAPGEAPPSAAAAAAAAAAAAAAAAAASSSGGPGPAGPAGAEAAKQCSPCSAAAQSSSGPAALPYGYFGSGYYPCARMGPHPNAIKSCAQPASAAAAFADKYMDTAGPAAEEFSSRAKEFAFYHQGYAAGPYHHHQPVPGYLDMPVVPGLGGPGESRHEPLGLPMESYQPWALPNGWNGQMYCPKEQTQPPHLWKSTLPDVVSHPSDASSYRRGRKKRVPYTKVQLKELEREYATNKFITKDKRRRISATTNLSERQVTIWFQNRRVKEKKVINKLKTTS

`COC(=O)C1=C(C)N(Cc2ccccc2)[C@]23O[C@](C(=O)OC)(C(=O)N2[C@@H]1c1ccccc1)[C@@H](C(=O)OC)[C@H]3C(=O)OC`: the composite z-score in test [1] was 1.4 (inactive) and -0.409 (inactive); in the test with XIP peptide (Xip251-270), -0.0215 and 0.118. The z-score is -0.0831 and 0.255 in test [2]; -4.02 (inactive) and -0.38 (inactive) in test [3].

Consider `CCN1C(=O)[C@H]2[C@H]3[C@H](O)[C@H](O)CC(=NNC(=O)OCc4ccc(OC)cc4)[C@H]3CC[C@H]2C1=O`, for which the composite z-score was 0.0568 (inactive) in test [1] and 0.267 in the test on XIP peptide (Xip251-270). The z-score in test [2] was 0.38; in test [3], 0.429 (inactive).

`C[C@@H]1CC[C@H]2C(=O)O[C@H](CN=[N+]=[N-])CN2[C@H]1c1ccc(Br)cc1`: the composite z-score was -0.036 (inactive) and -0.0365 (inactive) in test [1]; 0.183 and 0.186 in the test with XIP peptide (Xip251-270). Also, the z-score in test [2] was -2.02 and -0.068; in test [3], -1.98 (inactive) and -3.31 (inactive).

With `Cc1ccc(S(=O)(=O)N[C@H]2COC(=O)[C@@H](Cc3ccccc3)NC(=O)[C@@H](C)COC(=O)CC=C[C@@H]2C)cc1`, the composite z-score was 0.124 (inactive) and 0.125 (inactive) in test [1]; 0.174 and -0.0928 in the test with XIP peptide (Xip251-270). The z-score was -0.446 and -1.34 in test [2]; 0.469 (inactive) and -3.02 (inactive) in test [3].

For the molecule `COc1ccc(COC(=O)NN=C2C[C@@H](O)[C@@H](O)[C@@H]3[C@@H]4C(=O)N(C(C)(C)C)C(=O)[C@@H]4CC[C@H]23)cc1`, the composite z-score is 2.23 (inactive) in test [1] and 0.801 with XIP peptide (Xip251-270). For the same molecule, the z-score was 0.189 in test [2] and 0.471 (inactive) in test [3].

As to `Cc1cc2c(nc1C)CCCN2CC(O)CN1CCCc2nc(-c3ccc(Br)cc3)ccc21` (stereo unspecified), the composite z-score is 1.5 (inactive) and 4.73 (inactive) in test [1]; 0.719 and 0.327 with XIP peptide (Xip251-270). For the same molecule, the z-score is -0.614 and 0.112 in test [2]; -7.89 (inactive) and -7.9 (inactive) in test [3].

As for `COC(=O)C1=C(C)N(Cc2ccccc2)[C@]23O[C@](C(=O)OC)(C(=O)N2[C@@H]1c1ccccc1)[C@H]1C(=O)N(c2ccccc2)C(=O)[C@H]13`, the composite z-score in test [1] was 0.229 (inactive) and 0.555 (inactive); in the test on XIP peptide (Xip251-270), -0.275 and -0.308. Further, the z-score in test [2] was -0.391 and 1.02; in test [3], -2.26 (inactive) and -1.88 (inactive).

For `C[C@@H]1CC[C@H]2C(=O)NC[C@@H](O)CN2[C@H]1c1ccc(Br)cc1`, the composite z-score in test [1] was 0.21 (inactive) and 0.567 (inactive); in the test on XIP peptide (Xip251-270), 0.22 and 0.889. Moreover, the z-score was -0.601 and 0.863 in test [2]; -2.22 (inactive) and -1.74 (inactive) in test [3].

With `CCCC[C@@H]1CN2[C@H](c3ccc(Br)cc3)[C@@H](C)CC[C@H]2C(=O)O1`, the composite z-score in test [1] is 0.744 (inactive) and -0.433 (inactive); in the test on XIP peptide (Xip251-270) it was -0.322 and -0.118. In addition, the z-score in test [2] is -0.0735 and 0.113; in test [3], -1.48 (inactive) and -3.43 (inactive).

Take `COC(=O)C1=C(C)N(Cc2ccccc2)C2=C(C(C)=O)[C@H](c3ccccc3)[C@@](O)(C(=O)OC)C(=O)N2[C@@H]1c1ccccc1`: the composite z-score in test [1] was 0.284 (inactive) and -0.864 (inactive); with XIP peptide (Xip251-270) it was 0.727 and -1.64. Also, the z-score was 0.512 and -0.515 in test [2]; -4.62 (inactive) and 0.136 (inactive) in test [3].

In the case of `CO[C@@H]1COC(=O)[C@H](Cc2ccccc2)NC(=O)CC=C[C@@H](C)[C@H](OC)COC(=O)[C@@H](C)NC(=O)CC=C[C@H]1C`, the composite z-score in test [1] is 0.219 (inactive) and 0.97 (inactive); with XIP peptide (Xip251-270), 0.499 and 0.535. In addition, the z-score in test [2] is -0.446 and 0.677; in test [3], -0.525 (inactive) and -0.47 (inactive).

For the molecule `CC(=O)OC[C@H]1O[C@H](C#CC(C)(C)C)C=C[C@@H]1OC(C)=O`, the results for the composite z-score (in test [1]; with XIP peptide (Xip251-270)) were 0.853 (inactive) and 0.575, respectively. Also, the z-score in test [2] was 1.32; in test [3] it was -2.75 (inactive).

For the molecule `COC(=O)[C@H](C)NC(=O)CCC1CC(OC(=O)NCCc2ccc(F)cc2)CC2(CCCC(COC(=O)NCCCN3CCCC3=O)O2)O1` (stereo partly specified), the figures for the composite z-score (in test [1]; in the test with XIP peptide (Xip251-270)) were 0.348 (inactive) and 0.683, respectively. The values for the z-score in test [2] and in test [3] were -1.9 and -4.1 (inactive), respectively.

Regarding `CCOC(=O)[C@H](Cc1ccccc1)NC(=O)CCC1CC(OC(=O)NCc2cccc3ccccc23)CC2(CCCC(COC(=O)NCCCN3CCCC3=O)O2)O1` (stereo partly specified), the composite z-score is 0.684 (inactive) in test [1] and 0.351 with XIP peptide (Xip251-270). Moreover, the z-score is -1.63 in test [2] and -4.68 (inactive) in test [3].

Turning to `COc1ccc(-c2ccc3c(n2)CCCN3CC(O)CN2CCCc3nc(-c4ccc(Br)cc4)ccc32)cc1` (stereo unspecified), the composite z-score in test [1] is 0.947 (inactive) and 1.14 (inactive); in the test on XIP peptide (Xip251-270), 0.717 and 0.257. Also, the z-score in test [2] was -0.309 and 0.613; in test [3] it was -3.36 (inactive) and -1.95 (inactive).

Regarding `COC(=O)C1=C(C)N(Cc2ccccc2)C2=C3C(=O)CCC[C@@H]3[C@@](O)(C(=O)OC)C(=O)N2[C@@H]1c1ccccc1`, the composite z-score is 0.995 (inactive) and 0.0397 (inactive) in test [1]; 0.135 and -0.554 in the test on XIP peptide (Xip251-270). Further, the z-score in test [2] was 0.0894 and 0.169; in test [3], -0.77 (inactive) and -1.47 (inactive).

`COCn1c2ccccc2c2nnc(C(C)=O)nc21`: the composite z-score was -0.0478 (inactive) and 0.199 (inactive) in test [1]; -0.392 and -0.333 with XIP peptide (Xip251-270). For the same molecule, the z-score in test [2] was -1.12 and -1.29; in test [3] it was 0.732 (inactive) and 0.896 (inactive).

With `C[C@@H](c1ccccc1)N1C(=O)[C@H]2[C@H]3[C@H](O)[C@H](O)CC(=O)[C@@H]3CC[C@H]2C1=O`, the composite z-score in test [1] is -0.415 (inactive); in the test on XIP peptide (Xip251-270), 0.403. Further, the z-score in test [2] was 0.241; in test [3] it was 0.063 (inactive).

For the molecule `C=C(C)C(=O)OC[C@@H]1CN2[C@@H](CC[C@@H](C)[C@@H]2c2ccc(Br)cc2)C(=O)O1`, the composite z-score in test [1] is 0.0138 (inactive); with XIP peptide (Xip251-270), 0.175. Further, the values for the z-score in test [2] and in test [3] were 0.693 and -3.29 (inactive), respectively.
